Common to all, as to assay: protein-binding microarray (PBM); PBM: ~300 nM protein, 6 mM HEPES pH 7.8, 80 mM KCl, 0.5 mM EDTA, 0.5 mM EGTA, 6% glycerol, 35 ng/ul poly-dIdC, 1% milk, 1 h, room temperature; Ap Aiptasia and Nv Nematostella (sea anemones) / Co Capsaspora / Aq Amphimedon (sponge) / Dm Drosophila / Hu human; RHD is the Rel homology domain; high values mean tight binding
What all share (details): dsDNA, one strand shown

The target in experiment [1] is T1, GST-Ap-NF-kB RHD (Exaiptasia pallida (Aiptasia), UniProt A0A913YAJ5 2-422).
T1 sequence: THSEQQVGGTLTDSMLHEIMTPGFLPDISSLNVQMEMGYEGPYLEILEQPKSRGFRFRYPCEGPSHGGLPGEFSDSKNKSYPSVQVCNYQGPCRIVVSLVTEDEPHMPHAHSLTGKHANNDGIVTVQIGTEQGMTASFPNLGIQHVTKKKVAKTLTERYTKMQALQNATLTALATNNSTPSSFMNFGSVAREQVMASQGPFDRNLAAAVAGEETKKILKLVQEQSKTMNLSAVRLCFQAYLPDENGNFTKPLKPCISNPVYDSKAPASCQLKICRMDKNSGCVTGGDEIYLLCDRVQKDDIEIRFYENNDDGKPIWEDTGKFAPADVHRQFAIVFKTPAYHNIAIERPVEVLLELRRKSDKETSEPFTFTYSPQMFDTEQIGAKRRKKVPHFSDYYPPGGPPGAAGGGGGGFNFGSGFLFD

The target in experiment [2] is T2, GST-Nv-NF-kB (Cys allele) (Nematostella vectensis, UniProt E5G601 2-411).
T2 sequence: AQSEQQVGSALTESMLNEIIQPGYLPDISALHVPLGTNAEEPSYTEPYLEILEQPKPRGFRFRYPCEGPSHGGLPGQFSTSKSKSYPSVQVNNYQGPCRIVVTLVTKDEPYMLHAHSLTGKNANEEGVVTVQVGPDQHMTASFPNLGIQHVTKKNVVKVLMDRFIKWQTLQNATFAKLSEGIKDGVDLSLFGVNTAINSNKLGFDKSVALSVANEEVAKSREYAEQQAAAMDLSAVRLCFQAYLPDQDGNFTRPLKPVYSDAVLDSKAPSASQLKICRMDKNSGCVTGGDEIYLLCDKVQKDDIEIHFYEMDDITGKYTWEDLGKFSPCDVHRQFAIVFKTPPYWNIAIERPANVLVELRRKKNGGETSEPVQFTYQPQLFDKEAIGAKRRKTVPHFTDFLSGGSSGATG

The target in experiment [3] is T3, GST-Nv-NF-kB (Ser allele) (Nematostella vectensis, UniProt A7UNT2 2-411).
T3 sequence: T2 sequence with Q21R, C66S, S207N, E215Q, V217A, E225K, A268E, D399E

The target of experiment [4] is T4, GST-Co-NF-kB (Capsaspora owczarzaki, UniProt F1ARL5 200-546).
T4 sequence: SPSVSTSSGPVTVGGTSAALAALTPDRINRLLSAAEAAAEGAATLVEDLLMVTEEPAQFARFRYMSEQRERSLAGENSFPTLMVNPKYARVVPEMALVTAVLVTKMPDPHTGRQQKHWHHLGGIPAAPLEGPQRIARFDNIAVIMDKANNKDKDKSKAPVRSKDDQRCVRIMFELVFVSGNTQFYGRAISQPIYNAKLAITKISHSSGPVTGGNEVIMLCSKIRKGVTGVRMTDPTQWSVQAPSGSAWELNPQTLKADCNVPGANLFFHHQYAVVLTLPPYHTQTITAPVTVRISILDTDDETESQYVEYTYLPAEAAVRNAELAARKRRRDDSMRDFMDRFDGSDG

Experiment [5] addresses T5, GST-Dm-Relish (Drosophila melanogaster, UniProt Q94527 99-473).
T5 sequence: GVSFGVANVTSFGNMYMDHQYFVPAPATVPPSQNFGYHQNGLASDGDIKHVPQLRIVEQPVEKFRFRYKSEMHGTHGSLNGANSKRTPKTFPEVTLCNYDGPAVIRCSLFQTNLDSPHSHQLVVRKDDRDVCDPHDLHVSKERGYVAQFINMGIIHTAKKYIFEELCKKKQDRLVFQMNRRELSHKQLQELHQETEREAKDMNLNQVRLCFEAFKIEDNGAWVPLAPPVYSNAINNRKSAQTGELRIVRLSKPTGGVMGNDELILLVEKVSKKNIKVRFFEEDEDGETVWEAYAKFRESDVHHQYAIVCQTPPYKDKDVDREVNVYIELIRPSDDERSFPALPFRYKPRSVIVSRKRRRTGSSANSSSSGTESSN

Experiment [6] concerns the target T6, GST-Aq-NF-kB (Amphimedon queenslandica, UniProt A9Y5G7 2-389).
T6 sequence: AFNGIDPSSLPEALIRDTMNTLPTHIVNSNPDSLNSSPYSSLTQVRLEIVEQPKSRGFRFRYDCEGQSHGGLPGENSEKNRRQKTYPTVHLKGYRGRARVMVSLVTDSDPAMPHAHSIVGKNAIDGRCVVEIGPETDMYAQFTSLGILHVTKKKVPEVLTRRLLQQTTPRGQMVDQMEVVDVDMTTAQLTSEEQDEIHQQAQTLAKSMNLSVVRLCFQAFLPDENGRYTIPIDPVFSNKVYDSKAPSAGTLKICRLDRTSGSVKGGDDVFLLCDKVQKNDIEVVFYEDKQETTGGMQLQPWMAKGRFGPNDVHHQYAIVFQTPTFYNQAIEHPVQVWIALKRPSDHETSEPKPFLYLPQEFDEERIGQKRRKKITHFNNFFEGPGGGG

Experiment [7] has as its target GST-Hu-p50 (Homo sapiens, UniProt P19838 7-356).

Residue numbers refer to the chain shown, from its start.

Chain of GST-Hu-p50 (P19838 7-356): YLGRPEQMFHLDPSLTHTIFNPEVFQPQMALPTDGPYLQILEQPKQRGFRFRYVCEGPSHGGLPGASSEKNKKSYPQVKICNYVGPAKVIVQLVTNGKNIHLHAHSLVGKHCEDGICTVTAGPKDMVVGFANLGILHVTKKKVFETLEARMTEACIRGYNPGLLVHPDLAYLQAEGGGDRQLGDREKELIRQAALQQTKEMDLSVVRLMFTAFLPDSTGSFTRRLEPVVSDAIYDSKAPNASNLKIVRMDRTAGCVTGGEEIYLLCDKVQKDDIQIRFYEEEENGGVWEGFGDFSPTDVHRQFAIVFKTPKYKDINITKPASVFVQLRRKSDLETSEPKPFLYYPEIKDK

With “CCGATTAACATCACCGTTTCCCCTGATGTTAATCGGGTCTTGATTCGCTTGACGCTGCTG”, the binding signal in experiment [1] stood at 6.05 z-score; in experiment [2], 6.66 z-score; in experiment [3], 9.86 z-score; in experiment [4], 7.95 z-score; in experiment [5], 2.77 z-score; in experiment [6], 4.66 z-score. In experiment [7], this sequence yielded a binding signal of 5.1 z-score.

Regarding “CCGATTAACATCAAATTTCCCAATGATGTTAATCGGGTCTTGATTCGCTTGACGCTGCTG”, the binding signal in experiment [1] is 2.25 z-score; in experiment [2], 4.12 z-score; in experiment [3] it was 3.77 z-score; in experiment [4] it was 3.94 z-score; in experiment [5], 2.51 z-score; in experiment [6] it was 3.58 z-score. This sequence gave a binding signal in experiment [7] of 3.39 z-score.

“CCGATTAACATCAAAAATCCCACTGATGTTAATCGGGTCTTGATTCGCTTGACGCTGCTG”: the binding signal in experiment [1] was 3.51 z-score; in experiment [2], 3.55 z-score; in experiment [3], 2.95 z-score; in experiment [4] it was 1.65 z-score; in experiment [5], 7.7 z-score; in experiment [6] it was 3.87 z-score. The same sequence registered a binding signal in experiment [7] of 3.73 z-score.

For “CCGATTAACATCATTTGGGAAAATGATGTTAATCGGGTCTTGATTCGCTTGACGCTGCTG”, the binding signal in experiment [1] was found to be 1.08 z-score; in experiment [2], 3.26 z-score; in experiment [3] it was 4.46 z-score; in experiment [4], 2.04 z-score; in experiment [5], 1.08 z-score; in experiment [6], 1.67 z-score. Moreover, the binding signal in experiment [7] was 2.23 z-score.

In the case of “CCGATTAACATCAGGGGGTTTGATGATGTTAATCGGGTCTTGATTCGCTTGACGCTGCTG”, the binding signal in experiment [1] is 6.11 z-score; in experiment [2], 4.29 z-score; in experiment [3], 6.14 z-score; in experiment [4] it was 1.61 z-score; in experiment [5], 5.81 z-score; in experiment [6], 4.09 z-score. The sequence also registered a binding signal in experiment [7] of 6.03 z-score.

Regarding “CCGATTAACATCACGGGATTTGGTGATGTTAATCGGGTCTTGATTCGCTTGACGCTGCTG”, the binding signal in experiment [1] worked out at 1.89 z-score; in experiment [2] it was 1.93 z-score; in experiment [3], 1.12 z-score; in experiment [4], 1.17 z-score; in experiment [5], 1.79 z-score; in experiment [6] it was 1.61 z-score. In experiment [7], the binding signal came to 2.36 z-score.

As to “CCGATTAACATCAAGGGTTTCCCTGATGTTAATCGGGTCTTGATTCGCTTGACGCTGCTG”, the binding signal was found to be 4.12 z-score in experiment [1]; 4.79 z-score in experiment [2]; 4.07 z-score in experiment [3]; 3.82 z-score in experiment [4]; 7.83 z-score in experiment [5]; 5.56 z-score in experiment [6]. The sequence also showed a binding signal in experiment [7] of 3.28 z-score.

For “CCGATTAACATCAAAAGAACCCCTGATGTTAATCGGGTCTTGATTCGCTTGACGCTGCTG”, the binding signal in experiment [1] amounted to 4.18 z-score; in experiment [2], 3.46 z-score; in experiment [3], 3.14 z-score; in experiment [4] it was 2.76 z-score; in experiment [5], 5.45 z-score; in experiment [6], 4.8 z-score. Besides, the binding signal in experiment [7] turned out to be 4.47 z-score.

With “CCGATTAACATCAGGATGCCCCCTGATGTTAATCGGGTCTTGATTCGCTTGACGCTGCTG”, the binding signal in experiment [1] was 4.93 z-score; in experiment [2] it was 4.06 z-score; in experiment [3], 2.93 z-score; in experiment [4], 1.55 z-score; in experiment [5] it was 4.63 z-score; in experiment [6], 5.09 z-score. This sequence also displayed a binding signal in experiment [7] of 4.35 z-score.

Turning to “CCGATTAACATCACGGGGATTTATGATGTTAATCGGGTCTTGATTCGCTTGACGCTGCTG”, the binding signal turned out to be 7.32 z-score in experiment [1]; 7.95 z-score in experiment [2]; 8.97 z-score in experiment [3]; 4.67 z-score in experiment [4]; 8.32 z-score in experiment [5]; 5.47 z-score in experiment [6]. The sequence also returned a binding signal in experiment [7] of 6.63 z-score.

Take “CCGATTAACATCAGGGGAATCCATGATGTTAATCGGGTCTTGATTCGCTTGACGCTGCTG”: the binding signal in experiment [1] was 8.88 z-score; in experiment [2], 9.29 z-score; in experiment [3], 9.54 z-score; in experiment [4] it was 5.44 z-score; in experiment [5], 9.65 z-score; in experiment [6] it was 7 z-score. For the same sequence, in experiment [7], the binding signal turned out to be 6.48 z-score.

Source of the values: paper PMC5700166.
